The sequences below were run against RUNX1 (UniProt Q01196) (assay: RUNX1 binding intensity (PBM fluorescence), RUNX1 alone (arbitrary fluorescence units); higher = stronger binding). Settings: RUNX1 concentration 2 nM; ETS1 concentration 0 nM.
Sequence of RUNX1 (Q01196 whole entry): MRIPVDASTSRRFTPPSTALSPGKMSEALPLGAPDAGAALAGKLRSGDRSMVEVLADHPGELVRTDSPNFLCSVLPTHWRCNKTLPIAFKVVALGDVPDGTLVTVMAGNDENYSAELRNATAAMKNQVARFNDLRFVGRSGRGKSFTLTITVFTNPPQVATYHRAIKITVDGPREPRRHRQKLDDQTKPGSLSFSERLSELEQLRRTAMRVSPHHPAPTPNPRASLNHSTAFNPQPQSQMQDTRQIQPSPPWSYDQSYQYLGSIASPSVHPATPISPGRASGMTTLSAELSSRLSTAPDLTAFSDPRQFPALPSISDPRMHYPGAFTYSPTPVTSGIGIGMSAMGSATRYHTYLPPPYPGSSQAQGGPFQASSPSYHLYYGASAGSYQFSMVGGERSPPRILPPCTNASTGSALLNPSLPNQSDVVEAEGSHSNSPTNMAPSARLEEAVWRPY
Experimental: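 Cooperative gcPBM on 36-bp genomic probes with neighbouring ETS1 and RUNX1 sites. Recombinant human RUNX1 (2 nM) was incubated alone or with ETS1 (25 nM) and detected with anti-RUNX1 antibody plus Alexa488 secondary. Values are medians over 4 replicate spots; the RUNX1+ETS1 data were normalised to the RUNX1-only data. The probes sit in constant array flanks that are not printed.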
In the case of GGGCGGGTCAGCGGAAGTGAGGGCGGTTGAGGCTGG, the RUNX1 binding intensity is reported as 742.
TGGAAGAGGGCAGGAAGTGTTGTGGTCACTCCCACC gave an RUNX1 binding intensity of 856.
Work on CCGCTTCCTTAGAGGTTAAGTGGTGGTGGTTCAGTT yielded an RUNX1 binding intensity of 856.
CTGCGTTTCCTCTGAGTTTTGCATGTTGAGGTTGGA gave an RUNX1 binding intensity of 877.
In the case of GGCGGTGACCGGAAGAGCTGAGTCACCGCAGGCGAC, the RUNX1 binding intensity is reported as 813.
GGCGGATGGGGAGAAGAGAGTGGCTGTGGTCTCTGG showed an RUNX1 binding intensity of 861.
With GAGGCGTTTCCGCCTCCTTTTCGCGGTTGCCTTCTC the RUNX1 binding intensity was 1060.
ATGGAAAGGAAGTCGGTGGGAAACCGCCTCAGCGGT gave an RUNX1 binding intensity of 740.
AGGACACAGACAGGAAACCCGCAGGCTTTGTTTTTT showed an RUNX1 binding intensity of 859.
CAAGAGCCGGAAGTCCCTTGTGCCGCAGTCCTTCCC gave an RUNX1 binding intensity of 800.
Work on TCTGTGAAAAAGGATGTGCGGTTATGGAGGAGAACT yielded an RUNX1 binding intensity of 1210.
For GGGGGCGGAAGTTTCGGTGCATTGTGGGTTCTCCTG, the RUNX1 binding intensity was 920.
Sequence TACAGCCAGGAAATGGGGAGGGTGCTGCGGGCGGCA has an RUNX1 binding intensity of 742.
In the case of GCTTGCTCCCACAGGAAACCGCAGGCTTCGGGCACA, the RUNX1 binding intensity is reported as 7370.
CCCCGCCTCTTCCGCTTCTGTGGTCTGATCTGCCTG showed an RUNX1 binding intensity of 1250.
TCTCTACTTCCCATTATTTCTGTGGTTAATTTCACC gave an RUNX1 binding intensity of 10400.
AGCGGCCTGGGAGGAGGATGTGGTTACGTGGAGACC gave an RUNX1 binding intensity of 996.
For CTGGTTTCATTTCCGGGTGCGGCTTCTGTCATAAAG, the RUNX1 binding intensity was 924.
In the case of GCCACAGCCGGAAGCAGGCTGACCACAAGTGCTAAG, the RUNX1 binding intensity is reported as 1310.
In the case of GTTAGAGGAAGAGGAAGCGGTCAAGAGATCGTCACA, the RUNX1 binding intensity is reported as 766.
Work on GACAGGAAGCCCGCGGCAGCCTCCGTGGTTGCAGAT yielded an RUNX1 binding intensity of 773.
GCTCATTTATGCATCCTGTGGTCTGTGTGTGTTTCG gave an RUNX1 binding intensity of 984.
CAGCTCTCTCGCTTCCTGTGGTGTAAACATGAAGCA gave an RUNX1 binding intensity of 964.
With AGATGCAGAACAGGAAGTGGTTTAGAAAGCCACTCT the RUNX1 binding intensity was 827.
In the case of TACAACTTGCAACGGAAACCACTTCAGGTTCATTAC, the RUNX1 binding intensity is reported as 847.
GACCACTTCCTTTCTGTGTTTTGTGGTTTCACAACT was tested, and the RUNX1 binding intensity was 2430.
Work on TTGAGGGGAAGGGGAGGAAGTGGTCATTGGAACTTG yielded an RUNX1 binding intensity of 776.
With ACCCGGATGTCGTTGGGCAGGAACTGCGGTGAGGGC the RUNX1 binding intensity was 829.
Work on GGGGCCTCTGCTACTTCCTAGACCGCAAAATGGAGA yielded an RUNX1 binding intensity of 5260.
TGGAGTGGAGGAAGTGGTGTTACCACAGCTCAGAGG gave an RUNX1 binding intensity of 726.
TTTACAGGAAATATCCAGAACAGGTAAACCCACAGA gave an RUNX1 binding intensity of 796.
Work on CGACCGGAACCACTCTGAGGCGCTGCCGCAGACACC yielded an RUNX1 binding intensity of 919.
In the case of TATCAATAAGGAAGTACAATCACCAAACCACAAGCC, the RUNX1 binding intensity is reported as 1170.
With ACCCACTTCCTGTTAGAGCATCTTTGCAACCACAGG the RUNX1 binding intensity was 933.
In the case of ATGGGTACAGGATTTCCTTTTGTGGTGATGAAAATG, the RUNX1 binding intensity is reported as 913.
Work on AGCGTTGTCTTCCGGCCTCAACCACTCAGCGACCGG yielded an RUNX1 binding intensity of 751.
AGCCCGGCTTCCGGCGCGTGCCGCTGCGGCTGCAGG showed an RUNX1 binding intensity of 678.
Sequence GCCACTTCCTGGAAAACAGTAATTACCACACGTCTC has an RUNX1 binding intensity of 1100.
In the case of CCGGGCTGCGGAAGGCGGGAATTCTGCGGTTCGCGG, the RUNX1 binding intensity is reported as 1230.
With CTTACCTACAGTTCCGCTTGCTGTGGTTTCAGTTAC the RUNX1 binding intensity was 1040.

What follows are sequences tested against T1, ETS1 (UniProt P14921) (assay: ETS1 binding intensity (PBM fluorescence) in presence of RUNX1, normalised to ETS1-only experiment (arbitrary fluorescence units); higher = stronger binding). Settings: ETS1 concentration 1 nM; RUNX1 concentration 25 nM.
T1 sequence: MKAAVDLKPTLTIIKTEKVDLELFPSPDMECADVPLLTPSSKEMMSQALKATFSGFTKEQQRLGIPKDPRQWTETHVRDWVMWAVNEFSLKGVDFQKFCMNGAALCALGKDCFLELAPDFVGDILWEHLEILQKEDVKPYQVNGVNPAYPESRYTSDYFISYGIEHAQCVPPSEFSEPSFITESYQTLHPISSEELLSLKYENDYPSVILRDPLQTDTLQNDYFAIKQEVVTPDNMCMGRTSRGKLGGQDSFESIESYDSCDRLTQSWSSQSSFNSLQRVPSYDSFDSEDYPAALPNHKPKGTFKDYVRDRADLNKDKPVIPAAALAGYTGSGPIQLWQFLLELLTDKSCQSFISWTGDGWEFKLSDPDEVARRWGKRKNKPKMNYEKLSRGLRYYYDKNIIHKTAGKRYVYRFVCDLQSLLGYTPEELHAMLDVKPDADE
GGGCGGGTCAGCGGAAGTGAGGGCGGTTGAGGCTGG gave an ETS1 binding intensity of 4550.
TGGAAGAGGGCAGGAAGTGTTGTGGTCACTCCCACC showed an ETS1 binding intensity of 28900.
With CCGCTTCCTTAGAGGTTAAGTGGTGGTGGTTCAGTT the ETS1 binding intensity was 391.
Sequence CTGCGTTTCCTCTGAGTTTTGCATGTTGAGGTTGGA has an ETS1 binding intensity of 382.
GGCGGTGACCGGAAGAGCTGAGTCACCGCAGGCGAC showed an ETS1 binding intensity of 11300.
GGCGGATGGGGAGAAGAGAGTGGCTGTGGTCTCTGG gave an ETS1 binding intensity of 491.
Work on GAGGCGTTTCCGCCTCCTTTTCGCGGTTGCCTTCTC yielded an ETS1 binding intensity of 761.
For ATGGAAAGGAAGTCGGTGGGAAACCGCCTCAGCGGT, the ETS1 binding intensity was 1020.
AGGACACAGACAGGAAACCCGCAGGCTTTGTTTTTT showed an ETS1 binding intensity of 5290.
With CAAGAGCCGGAAGTCCCTTGTGCCGCAGTCCTTCCC the ETS1 binding intensity was 6680.
In the case of TCTGTGAAAAAGGATGTGCGGTTATGGAGGAGAACT, the ETS1 binding intensity is reported as 3460.
GGGGGCGGAAGTTTCGGTGCATTGTGGGTTCTCCTG showed an ETS1 binding intensity of 1980.
In the case of TACAGCCAGGAAATGGGGAGGGTGCTGCGGGCGGCA, the ETS1 binding intensity is reported as 1680.
GCTTGCTCCCACAGGAAACCGCAGGCTTCGGGCACA was tested, and the ETS1 binding intensity was 9810.
In the case of CCCCGCCTCTTCCGCTTCTGTGGTCTGATCTGCCTG, the ETS1 binding intensity is reported as 1040.
In the case of TCTCTACTTCCCATTATTTCTGTGGTTAATTTCACC, the ETS1 binding intensity is reported as 986.
For AGCGGCCTGGGAGGAGGATGTGGTTACGTGGAGACC, the ETS1 binding intensity was 15200.
In the case of CTGGTTTCATTTCCGGGTGCGGCTTCTGTCATAAAG, the ETS1 binding intensity is reported as 2350.
Sequence GCCACAGCCGGAAGCAGGCTGACCACAAGTGCTAAG has an ETS1 binding intensity of 18700.
In the case of GTTAGAGGAAGAGGAAGCGGTCAAGAGATCGTCACA, the ETS1 binding intensity is reported as 1280.
With GACAGGAAGCCCGCGGCAGCCTCCGTGGTTGCAGAT the ETS1 binding intensity was 687.
With GCTCATTTATGCATCCTGTGGTCTGTGTGTGTTTCG the ETS1 binding intensity was 831.
CAGCTCTCTCGCTTCCTGTGGTGTAAACATGAAGCA was tested, and the ETS1 binding intensity was 1400.
AGATGCAGAACAGGAAGTGGTTTAGAAAGCCACTCT showed an ETS1 binding intensity of 13700.
In the case of TACAACTTGCAACGGAAACCACTTCAGGTTCATTAC, the ETS1 binding intensity is reported as 1280.
In the case of GACCACTTCCTTTCTGTGTTTTGTGGTTTCACAACT, the ETS1 binding intensity is reported as 1650.
For TTGAGGGGAAGGGGAGGAAGTGGTCATTGGAACTTG, the ETS1 binding intensity was 3150.
Work on ACCCGGATGTCGTTGGGCAGGAACTGCGGTGAGGGC yielded an ETS1 binding intensity of 7980.
GGGGCCTCTGCTACTTCCTAGACCGCAAAATGGAGA was tested, and the ETS1 binding intensity was 1570.
Work on TGGAGTGGAGGAAGTGGTGTTACCACAGCTCAGAGG yielded an ETS1 binding intensity of 2680.
TTTACAGGAAATATCCAGAACAGGTAAACCCACAGA was tested, and the ETS1 binding intensity was 1630.
Work on CGACCGGAACCACTCTGAGGCGCTGCCGCAGACACC yielded an ETS1 binding intensity of 583.
Sequence TATCAATAAGGAAGTACAATCACCAAACCACAAGCC has an ETS1 binding intensity of 2700.
With ACCCACTTCCTGTTAGAGCATCTTTGCAACCACAGG the ETS1 binding intensity was 3230.
Work on ATGGGTACAGGATTTCCTTTTGTGGTGATGAAAATG yielded an ETS1 binding intensity of 1030.
In the case of AGCGTTGTCTTCCGGCCTCAACCACTCAGCGACCGG, the ETS1 binding intensity is reported as 10600.
Sequence AGCCCGGCTTCCGGCGCGTGCCGCTGCGGCTGCAGG has an ETS1 binding intensity of 1030.
GCCACTTCCTGGAAAACAGTAATTACCACACGTCTC gave an ETS1 binding intensity of 546.
For CCGGGCTGCGGAAGGCGGGAATTCTGCGGTTCGCGG, the ETS1 binding intensity was 1990.
With CTTACCTACAGTTCCGCTTGCTGTGGTTTCAGTTAC the ETS1 binding intensity was 843.

Source: the supplement of paper PMC10681739
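For RUNX1 binding intensity (PBM fluorescence), RUNX1 alone in this document: Full-length recombinant human RUNX1 bound to double-stranded 36-bp genomic probes on a high-density microarray, scored as Alexa488 fluorescence per spot via anti-RUNX1 antibody, median of four replicate spots.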
